Laboratory results from PubChem BioAssay (EPA / NIEHS).
“And” between values parts separate entries of the source, which are not always exact repeats. Identical values can stand only once. Inconclusive results are not listed. Some compounds were tested as several samples or in several runs, with calls that do not always agree. The source made the active and inactive calls. The calls were made as follows: active = hit-call score of the fitted dose curve at least 0.9, where 1 is the maximum; inconclusive = response in the unintended direction; inactive = score below 0.9.

Experiments:
[1] = TOX21_p53_BLA_p2_viability: Viability Assessment in the Tox21 HCT-116 p53 Agonism Beta-lactamase Assay, Phase 2 (AID 2283591);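 also: compound exposure lasted 16 h at 37 °C; actives lower the ATP signal meaning cytotoxicity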
Procedure, shortened: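 Cytotoxicity readout: CellTiter-Glo ATP luminescence, 30 min at room temperature, after the beta-lactamase read. Cells were HCT116 exposed 16 h at 37C to compounds pin-transferred at 217-fold dilution from DMSO stocks.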

[2] = molecular target: Cellular tumor antigen p53 (Homo sapiens) (UniProt P04637); test: TOX21_p53_BLA_p2_ratio: Tox21 HCT-116 p53 Agonism Beta-lactamase Assay, Ratio, Phase 2 (AID 2283592)
Cellular tumor antigen p53 (Homo sapiens), sequence (P04637 whole entry, looked up): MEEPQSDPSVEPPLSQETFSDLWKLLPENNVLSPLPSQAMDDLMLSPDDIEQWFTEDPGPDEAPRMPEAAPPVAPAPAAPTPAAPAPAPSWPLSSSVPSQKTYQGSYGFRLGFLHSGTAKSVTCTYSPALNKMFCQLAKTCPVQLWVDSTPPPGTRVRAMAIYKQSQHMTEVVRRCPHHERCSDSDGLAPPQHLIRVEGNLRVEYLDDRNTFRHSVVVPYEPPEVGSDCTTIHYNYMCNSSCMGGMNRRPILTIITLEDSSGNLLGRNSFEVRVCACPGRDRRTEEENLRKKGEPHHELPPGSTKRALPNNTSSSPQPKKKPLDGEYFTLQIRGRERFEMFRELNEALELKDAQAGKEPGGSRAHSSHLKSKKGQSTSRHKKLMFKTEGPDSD
Procedure, shortened: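 Human colon HCT116 cells with an inducible p53 beta-lactamase reporter are exposed to test chemicals for 16 h at 37C. Reporter induction is read as the 460/530 nm emission ratio after CCF4-AM loading, normalized to DMSO.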

[3] = TOX21_p53_BLA_p3_viability: Viability Assessment in the Tox21 HCT-116 p53 Agonism Beta-lactamase Assay, Phase 3 (AID 2283593);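 also: cells exposed to compound for 16 h before reading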
Procedure, shortened: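 Cellular ATP was quantified by CellTiter-Glo luminescence, read after 30 min at room temperature. Beforehand, HCT116 cells (4000/well) received compound 5 h post-seeding, 217-fold diluted from DMSO, then incubated 16 h at 37C.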

[4] = molecular target: Cellular tumor antigen p53 (Homo sapiens) (UniProt P04637); test: TOX21_p53_BLA_p3_ratio: Tox21 HCT-116 p53 Agonism Beta-lactamase Assay, Ratio, Phase 3 (AID 2283596)
Procedure, shortened: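 HCT116 p53-bla cells (4000/well) given compound in DMSO (217-fold dilution) after 5 h, incubated 16 h at 37C. CCF4-AM substrate 2 h at room temperature; 460/530 nm emission ratio, gain fitted against DMSO.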

[5] = molecular target: Cellular tumor antigen p53 (Homo sapiens) (UniProt P04637); test: TOX21_p53_BLA_p5_ratio: Tox21 HCT-116 p53 Agonism Beta-lactamase Assay, Ratio, Phase 5 (AID 2283599)
Procedure, shortened: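 Beta-lactamase reporter ratio (blue 460 nm over green 530 nm, 405 nm excitation) after 2 h CCF4-AM loading, in HCT-116 cells exposed 16 h at 37 C to compounds pinned at 217-fold dilution. Increases relative to DMSO baseline scored.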

[6] = molecular target: Cellular tumor antigen p53 (Homo sapiens) (UniProt P04637); test: TOX21_p53_BLA_p4_ratio: Tox21 HCT-116 p53 Agonism Beta-lactamase Assay, Ratio, Phase 4 (AID 2283601)
Procedure, shortened: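 Signal is the blue/green (460nm/530nm) ratio of cleaved versus uncleaved CCF4-AM substrate, read after 2 h substrate loading. Cells were HCT116 carrying the p53-responsive beta-lactamase reporter, dosed 16 h at 37C, 5% CO2; CellTiter-Glo measured in parallel.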

[7] = Tanguay_ZF_120hpf_MORT_legacy: (Legacy) Oregon State University Tanguay Lab 120 Hour Post-fertilization zebrafish Assay for Mortality (AID 2283633);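 as to AC50: fitted as increase in binary mortality versus DMSO negative control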
Procedure, shortened: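 Single dechorionated Tropical 5D embryos were held with test chemical (0.64% DMSO final) from 6 to 120 hpf at 28C under foil. Deaths at 24 or 120 hpf were recorded as binary calls, analysed for increase over DMSO controls.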

[8] = TOX21_p53_BLA_p4_viability: Viability Assessment in the Tox21 HCT-116 p53 Agonism Beta-lactamase Assay, Phase 4 (AID 2283597);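 also: hits lower the luminescence signal meaning cytotoxicity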
Procedure, shortened: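 Luminescent ATP readout (CellTiter-Glo, 30 min, room temperature) in the same wells as the p53 bla ratio. HCT116 cells were treated for 16 h at 37C with DMSO-dissolved compounds.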

[9] = TOX21_p53_BLA_p5_viability: Viability Assessment in the Tox21 HCT-116 p53 Agonism Beta-lactamase Assay, Phase 5 (AID 2283600)
Procedure, shortened: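 Seeded cells (4000/well) settle 5 h before compound addition. Plates then incubate 16 h at 37C, receive FRET substrate for 2 h, and finally CellTiter-Glo, with luminescence measured after a 30 min room-temperature incubation.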

[10] = ATG_XTT_Cytotoxicity: Cytotoxicity Assessment in the Attagene TRANS-FACTORIAL HepG2 Assay (AID 2283584)
Procedure, shortened: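 24 h chemical exposure of reporter-transfected HepG2; XTT signal loss vs DMSO indicates cytotoxicity.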

Measured: AC50

ClC1=C(Cl)[C@]2(Cl)[C@H]3[C@H]([C@@H]4C=C[C@H]3C4)[C@@]1(Cl)C2(Cl)Cl
active: [3] 46 µM
inactive: [1] | [2] | [3] | [4] | [5] | [6] | [7]

CN(C)[C@@H]1C(=O)C(C(N)=O)=C(O)[C@@]2(O)C(=O)C3=C(O)c4c(O)cccc4[C@@](C)(O)[C@H]3C[C@@H]12
not listed: [10]
inactive: all other assays above

Nc1ccc(Cl)cc1N
active: [5] 74.7 µM | [7] 25.3 µM
inactive: [1] | [2] | [3] | [4] | [8] | [5] | [6]

Oc1ccc2ccc3cccc4ccc1c2c34
active: [7] 35.6 µM
not listed: [9]
inactive: all other assays above

c1ccc2c(c1)-c1cccc3cccc-2c13
not listed: [9]
inactive: all other assays above

CC(C)(OOC(C)(C)c1ccccc1)c1ccccc1
not listed: [1] | [4] | [9]
inactive: all other assays above

ClC1=C(Cl)C2(Cl)C3C(Cl)C=CC3C1(Cl)C2(Cl)Cl (configuration not stated)
inactive: [1] | [2] | [4] | [8] | [5] | [6] | [7]
active: [1] 85.9 µM | [3] 46.1 µM and 69.6 µM | [8] 45.8 µM

CCCCCCCCn1sccc1=O
inactive: [10] | [1] | [2] | [4] | [8] | [5] | [9]
active: [2] 20.8 µM | [3] 41.7 µM and 72.5 µM | [4] 55.1 µM | [8] 15.4 µM | [6] 23.7 µM and 46.2 µM | [7] 2.96 µM

COc1cc(C=O)cc2c1[C@H](COC(N)=O)[C@]1(OC(C)=O)ON2C[C@H]2[C@@H]1N2C(C)=O
active: [2] 0.249 µM | [4] 0.56 µM | [5] 0.546 µM | [6] 304 nM
not listed: [9]
inactive: all other assays above

CS(=O)(=O)NC(=O)c1cc(Oc2ccc(C(F)(F)F)cc2Cl)ccc1[N+](=O)[O-]
not listed: [5] | [8]
inactive: all other assays above

c1ccc(NNc2ccccc2)cc1
not listed: [3] | [8] | [9]
inactive: all other assays above

CC(O)CCO (configuration not stated)
not listed: [10]
inactive: all other assays above

Cc1ccc(N)c(N)c1
not listed: [10]
inactive: all other assays above

CCN(CC)CCO
not listed: [3] | [9]
inactive: all other assays above

CCC12COCN1COC2
not listed: [10]
inactive: all other assays above

Clc1ccc(Cl)c(Cl)c1
not listed: [7] | [8] | [9]
inactive: all other assays above

CO[C@@H]1[C@H](OC(=O)NC(=O)CCl)CC[C@]2(CO2)[C@H]1[C@@]1(C)O[C@@H]1CC=C(C)C
inactive: [10] | [3] | [4] | [8] | [5] | [7]

Clc1ccc(C(c2ccc(Cl)cc2)C(Cl)Cl)cc1
inactive: [10] | [2] | [4] | [7]
active: [1] 59.6 µM and 33.7 µM | [2] 68 µM | [3] 79.1 µM and 50.6 µM | [4] 48.4 µM | [8] 63.4 µM and 46.7 µM | [5] 89.8 µM and 85.4 µM | [9] 81.2 µM and 73.1 µM | [6] 78.4 µM and 79.1 µM

CCC(C)c1ccc(O)cc1 (configuration not stated)
not listed: [10]
inactive: all other assays above

Cc1cc(N=Nc2ccccc2C)ccc1N
active: [1] 81 µM | [2] 73.1 µM | [8] 46.1 µM | [5] 73.3 µM and 76.2 µM | [6] 74400 nM
inactive: [1] | [2] | [3] | [4] | [8] | [9] | [6] | [7]

Clc1ccccc1Cl
inactive: [10] | [7]

CN(C)c1ccccc1
inactive: all assays above

Cc1cccc(N)c1N
active: [8] 26.8 µM
inactive: [1] | [2] | [3] | [4] | [8] | [5] | [6] | [7]

Clc1ccc(C(c2ccc(Cl)cc2)C(Cl)(Cl)Cl)cc1
active: [1] 46.1 µM and 46.4 µM and 23 µM | [2] 60.7 µM and 31.1 µM | [3] 77.1 µM and 30.7 µM | [8] 30.7 µM | [5] 82.5 µM and 43.3 µM
inactive: [2] | [3] | [4] | [8] | [5] | [6] | [7]

CC(C)N(Cc1ccccc1)C(=O)C(C)(C)C
inactive: [10] | [3] | [4] | [5] | [6] | [7]

C[C@]12C=CC3=C4CCC(=O)C=C4CC[C@H]3[C@@H]1CC[C@@H]2O
inactive: [10] | [7]

O=[N+]([O-])c1ccc(Oc2ccc(Cl)cc2Cl)cc1
inactive: all assays above

CNC(=O)Oc1cccc2c1OC(C)(C)C2
not listed: [8] | [10]
inactive: all other assays above

[As]#[In]
inactive: [1] | [2] | [3] | [4] | [6] | [7]

ClCCOCCCl
not listed: [5] | [9] | [10]
inactive: all other assays above

CN(C)c1ccc(C(=O)c2ccc(N(C)C)cc2)cc1
active: [2] 748 nM and 1.29 µM | [4] 826 nM and 1.65 µM | [5] 690 nM and 351 nM | [6] 907 nM and 463 nM | [7] 9.64 µM
inactive: [1] | [8]

Nc1ccc(Cc2ccc(N)cc2)cc1
not listed: [3] | [9] | [10]
inactive: all other assays above

CC(C)(C)OOC(C)(C)CCC(C)(C)OOC(C)(C)C
inactive: [1] | [2] | [3] | [5] | [6] | [7]

C[N+](C)(C)CC1CO1 (configuration not stated)
not listed: [8] | [9] | [10]
inactive: all other assays above

Nc1ccc(Oc2ccc(N)cc2)cc1
not listed: [8] | [10]
inactive: all other assays above
